From PubChem BioAssay (EPA / NIEHS)
“And” between values parts separate entries of the source, which are not always exact repeats. Equal values may be shown once. The source holds several records for some structures; these can differ, active in one and inactive in another. The source made the active and inactive calls. Rule for the calls: active = hit-call score of the fitted dose curve at least 0.9, where 1 is the maximum; inactive = score below 0.9.

Experiments:
[1] = target: Bile acid receptor (Homo sapiens) (UniProt Q96RI1); assay: ATG_IR1_CIS: Attagene CIS-FACTORIAL HepG2 Assay for human Nuclear Receptor Subfamily 1 Group H Member 4 (NR1H4), IR1 submotif (AID 2282946); conditions: IR1 reporter transcription, actives raise or lower the signal
Summary of the method: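 Cells (human HepG2) carry transiently transfected cis-promoter reporter transcription units. Compounds are incubated 24 h, total RNA is reverse-transcribed and amplified, and labelled fragments are resolved by capillary electrophoresis. Curves use DMSO as baseline.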

[2] = ATG_GRE_CIS: Attagene CIS-FACTORIAL HepG2 Assay for human Glucocorticoid Response Elements (GRE) (AID 2282947); conditions: HepG2 GRE cis-reporter, Attagene multiplex mRNA; actives raise or lower the signal
Summary of the method: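 Assay uses human hepatoma HepG2 cells transfected with cis-promoter reporter units, exposed 24 h. mRNA from reporters detected by RT-PCR plus capillary electrophoresis; DMSO serves as negative control and baseline.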

[3] = ATG_ISRE_CIS: Attagene CIS-FACTORIAL HepG2 Assay for human Interferon Regulatory Factor 1 (IRF1) binding to an Interferon-Stimulated Response Element (ISRE) (AID 2282948); conditions: HepG2 ISRE cis-reporter (Attagene), mRNA transcription readout; actives raise or lower the signal
Summary of the method: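 Transfected HepG2 (multiple reporter transcription units, cis elements) dosed 24 h. RNA → oligo(dT) RT → PCR → 6-FAM primer extension → HpaI → CE. DMSO = negative control/baseline.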

[4] = ATG_M_32_CIS: Attagene CIS-FACTORIAL HepG2 Assay for M32 Transcription Factor (Internal Marker) (AID 2282949); conditions: HepG2 Attagene cis-factorial M32 reporter, mRNA; actives raise or lower the signal;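 note: background control marker of the multiplexed CIS panel rather than a real target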
Summary of the method: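 Following 24 h chemical exposure of HepG2 cells transiently expressing cis-promoter reporter constructs, reporter transcript levels were determined by RT-PCR with fluorescent labelling and capillary electrophoresis, then fitted bidirectionally against DMSO.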

[5] = ATG_M_06_CIS: Attagene CIS-FACTORIAL HepG2 Assay for M06 Transcription Factor (Internal Marker) (AID 2282950); conditions: HepG2 Attagene CIS-FACTORIAL M06 internal marker reporter; actives raise or lower the signal
Summary of the method: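 Internal background marker within multiplexed cis-reporter HepG2 system. Cells transiently transfected, dosed 24 h; reporter mRNA measured by RT-PCR, HpaI digestion and capillary electrophoresis. Bidirectional fit relative to DMSO.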

[6] = target: Hypoxia-inducible factor 1-alpha (Homo sapiens) (UniProt Q16665); assay: ATG_HIF1a_CIS: Attagene CIS-FACTORIAL HepG2 Assay for human Hypoxia Inducible Factor 1 (HIF1A) (AID 2282951); conditions: HepG2 Attagene cis-factorial HIF1a reporter transcription; actives raise or lower the signal
Summary of the method: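 RT-PCR/capillary electrophoresis fluorescence readout of reporter transcripts from endogenous-TF-driven cis elements in transfected HepG2 cells, 24 h exposure; activity fitted in both directions against DMSO controls.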

[7] = target: Hepatocyte nuclear factor 6 (Homo sapiens) (UniProt Q9UBC0); assay: ATG_HNF6_CIS: Attagene CIS-FACTORIAL HepG2 Assay for human Hepatocyte Nuclear Factor 6 (HNF6) (AID 2282952); conditions: HepG2 Attagene cis-factorial HNF6 reporter transcription; actives raise or lower the signal
Summary of the method: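 HepG2 cells transiently transfected with cis-element-driven multiplexed reporter units measuring endogenous transcription factor activity. After 24 h exposure, reporter mRNA quantified by RT-PCR, FAM-labelled fragments and capillary electrophoresis; bidirectional fitting versus DMSO.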

[8] = target: Heat shock factor protein 1 (Homo sapiens) (UniProt Q00613); assay: ATG_HSE_CIS: Attagene CIS-FACTORIAL HepG2 Assay for human Heat Shock Transcription Factor 1 (HSE) (AID 2282953); conditions: HepG2 HSE cis-reporter, Attagene RNA transcription; actives raise or lower the signal
Summary of the method: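 HepG2 cells transfected with cis-promoter reporter units sensing endogenous transcription factor activity; reporter mRNA quantified 24 h post-dose by RT-PCR and capillary electrophoresis of 6-FAM-labelled products. Bidirectional fitting against DMSO.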

[9] = ATG_MRE_CIS: Attagene CIS-FACTORIAL HepG2 Assay for human Metal Responsive Element (MRE) (AID 2282954); conditions: HepG2 MRE cis-reporter transcription, Attagene multiplex; actives raise or lower the signal
Summary of the method: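 After a 24 h chemical exposure, transiently transfected HepG2 cells yield RNA whose reporter sequences are amplified, FAM-labelled and sized by capillary electrophoresis. Curves are fitted bidirectionally relative to DMSO.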

[10] = ATG_PBREM_CIS: Attagene CIS-FACTORIAL HepG2 Assay for human Phenobarbital-responsive Enhancer Module (PBREM) (AID 2282955); conditions: HepG2 PBREM cis-reporter, Attagene multiplexed transcription; actives raise or lower the signal
Summary of the method: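 Reporter mRNA read by RT-PCR, 6-FAM primer extension, HpaI digestion and capillary electrophoresis. Transfected HepG2 cells, 24 h compound exposure. Gain or loss of signal fitted bidirectionally relative to DMSO baseline.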

Measured: AC50

Sequence of Hepatocyte nuclear factor 6 (Homo sapiens) (Q9UBC0 whole entry, looked up, the tested form may be a part): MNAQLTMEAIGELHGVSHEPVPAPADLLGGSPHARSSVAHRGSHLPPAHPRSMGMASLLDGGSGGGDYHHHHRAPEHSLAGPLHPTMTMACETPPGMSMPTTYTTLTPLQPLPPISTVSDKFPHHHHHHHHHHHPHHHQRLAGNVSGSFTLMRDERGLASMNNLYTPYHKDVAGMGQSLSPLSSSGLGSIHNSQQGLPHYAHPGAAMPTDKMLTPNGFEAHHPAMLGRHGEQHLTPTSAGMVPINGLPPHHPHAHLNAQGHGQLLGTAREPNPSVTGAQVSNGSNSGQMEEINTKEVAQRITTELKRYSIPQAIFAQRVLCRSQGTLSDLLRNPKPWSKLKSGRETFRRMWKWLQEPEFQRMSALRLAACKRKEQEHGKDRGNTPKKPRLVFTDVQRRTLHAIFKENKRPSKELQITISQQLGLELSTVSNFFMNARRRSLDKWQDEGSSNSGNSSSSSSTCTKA
Sequence of Hypoxia-inducible factor 1-alpha (Homo sapiens) (Q16665 whole entry, looked up): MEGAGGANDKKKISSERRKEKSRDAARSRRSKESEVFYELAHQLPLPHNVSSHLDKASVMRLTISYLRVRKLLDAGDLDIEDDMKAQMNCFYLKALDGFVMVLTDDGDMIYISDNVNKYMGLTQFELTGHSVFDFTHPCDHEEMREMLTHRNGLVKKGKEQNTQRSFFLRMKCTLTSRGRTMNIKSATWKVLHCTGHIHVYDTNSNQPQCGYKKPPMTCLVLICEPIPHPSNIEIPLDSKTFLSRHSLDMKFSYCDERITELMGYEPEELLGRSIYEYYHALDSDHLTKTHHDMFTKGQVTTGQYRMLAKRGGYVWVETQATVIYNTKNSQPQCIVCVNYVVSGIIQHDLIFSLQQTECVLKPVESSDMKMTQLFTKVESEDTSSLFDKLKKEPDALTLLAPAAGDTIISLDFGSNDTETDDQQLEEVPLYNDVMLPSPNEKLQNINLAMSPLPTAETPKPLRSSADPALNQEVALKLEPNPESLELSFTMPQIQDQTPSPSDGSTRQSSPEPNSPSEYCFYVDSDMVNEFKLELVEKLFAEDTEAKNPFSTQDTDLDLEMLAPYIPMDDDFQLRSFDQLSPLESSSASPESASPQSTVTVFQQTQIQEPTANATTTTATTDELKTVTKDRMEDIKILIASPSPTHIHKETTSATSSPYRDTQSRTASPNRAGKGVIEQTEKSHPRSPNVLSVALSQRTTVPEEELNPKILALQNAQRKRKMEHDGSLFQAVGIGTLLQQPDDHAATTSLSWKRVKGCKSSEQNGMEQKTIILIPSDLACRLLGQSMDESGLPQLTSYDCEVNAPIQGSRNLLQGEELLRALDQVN
Sequence of Heat shock factor protein 1 (Homo sapiens) (Q00613 whole entry, looked up): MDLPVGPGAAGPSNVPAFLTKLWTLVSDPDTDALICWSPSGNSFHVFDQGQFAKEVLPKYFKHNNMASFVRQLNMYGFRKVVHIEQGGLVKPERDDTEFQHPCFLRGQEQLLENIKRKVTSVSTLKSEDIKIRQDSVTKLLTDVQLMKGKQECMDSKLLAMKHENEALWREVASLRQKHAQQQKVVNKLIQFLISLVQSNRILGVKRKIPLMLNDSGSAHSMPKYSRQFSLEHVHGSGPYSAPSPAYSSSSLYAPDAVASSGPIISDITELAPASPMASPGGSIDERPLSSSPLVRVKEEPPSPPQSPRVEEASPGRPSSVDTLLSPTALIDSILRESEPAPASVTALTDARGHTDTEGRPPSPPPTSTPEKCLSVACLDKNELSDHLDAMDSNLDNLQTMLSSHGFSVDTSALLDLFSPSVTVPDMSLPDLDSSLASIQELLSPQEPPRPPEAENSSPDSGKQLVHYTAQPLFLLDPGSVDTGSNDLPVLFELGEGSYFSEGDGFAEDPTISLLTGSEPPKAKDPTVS
Sequence of Bile acid receptor (Homo sapiens) (Q96RI1 whole entry, looked up, the tested form may be a part): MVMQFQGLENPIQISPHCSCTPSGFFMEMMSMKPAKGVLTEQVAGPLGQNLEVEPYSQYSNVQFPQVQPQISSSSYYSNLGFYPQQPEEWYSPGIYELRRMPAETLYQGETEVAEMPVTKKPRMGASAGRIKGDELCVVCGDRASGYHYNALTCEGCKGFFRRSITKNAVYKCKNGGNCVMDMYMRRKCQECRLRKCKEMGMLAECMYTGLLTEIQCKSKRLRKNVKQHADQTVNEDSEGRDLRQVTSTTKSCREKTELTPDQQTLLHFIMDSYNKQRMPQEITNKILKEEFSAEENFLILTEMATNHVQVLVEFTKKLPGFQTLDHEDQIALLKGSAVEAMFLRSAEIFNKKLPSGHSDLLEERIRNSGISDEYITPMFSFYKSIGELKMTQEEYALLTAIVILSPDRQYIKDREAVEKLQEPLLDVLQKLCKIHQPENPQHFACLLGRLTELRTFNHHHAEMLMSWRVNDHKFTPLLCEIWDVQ

OC12N=C(c3ccccc3)SC1Cc1cc(Cl)ccc12 (configuration not stated)
inactive: [1] | [2] | [3] | [4] | [5] | [6] | [7] | [8] | [9]

COCC(C)OCC(C)OCC(C)O (configuration not stated)
inactive: [1] | [2] | [3] | [4] | [5] | [7] | [8] | [9] | [10]

CC1=CC(=O)/C(=C(/C)O)C(=O)O1
inactive: [1] | [2] | [3] | [4] | [5] | [6] | [8] | [9] | [10]

CN(C)C(=O)C1(N2CCCCC2)CCN(CC[C@@]2(c3ccc(Cl)c(Cl)c3)CN(C(=O)c3ccccc3)CCO2)CC1
active: [6] 1.01 µM
inactive: [1] | [2] | [3] | [4] | [5] | [7] | [8] | [9] | [10]

CCCC(=O)OCCC(C)C
inactive: [1] | [2] | [3] | [4] | [5] | [6] | [8] | [9]

NCc1cccc(C2CCN(C(=O)c3ccc(C#Cc4ccccc4F)o3)CC2)c1
active: [3] 19.4 µM | [8] 17.2 µM | [9] 9.13 µM | [10] 18 µM
inactive: [1] | [2] | [4] | [5] | [7]

Cc1ccc2oc(CN(Cc3ccccc3)C(=O)Nc3c(F)cc(F)cc3F)c(-c3ccc(Cl)cc3)c2c1
inactive: [1] | [2] | [3] | [4] | [5] | [7] | [8] | [9]

O=C(Nc1ccc(Cl)cc1)Nc1ccc(Cl)c(Cl)c1
inactive: [1] | [2] | [4] | [5] | [6] | [8] | [9] | [10]
active: [3] 5.89 µM

CC(C)(C)c1csc(-c2cc3cc(OCc4ccccc4CC(=O)O)ccc3o2)n1
active: [3] 33.4 µM | [8] 62.7 µM | [9] 43.8 µM
inactive: [1] | [2] | [4] | [5] | [6] | [7] | [10]

CC(C)(c1cc(Br)c(O)c(Br)c1)c1cc(Br)c(O)c(Br)c1
inactive: [1] | [2] | [3] | [4] | [5] | [7] | [10]
active: [1] 16.3 µM | [3] 44.8 µM | [8] 49.8 µM and 49.3 µM | [9] 46.7 µM and 48.6 µM

CN1C(=O)N(c2ccccc2Br)Cc2cnc(Nc3ccc4c(c3)OCC(CO)O4)nc21 (configuration not stated)
inactive: [1] | [2] | [3] | [4] | [5] | [8]
active: [9] 33.2 µM

COc1ccc2cc(S(=O)(=O)N[C@H](CC(=O)N[C@H](Cc3ccc(CN4[C@H](C)CCC[C@@H]4C)cc3)C(=O)N(C)C(C)C)c3ccc4c(c3)OCO4)ccc2c1
active: [3] 11 µM | [6] 1.38 µM | [9] 11 µM
inactive: [1] | [2] | [4] | [5] | [7] | [8] | [10]

O=C(O)c1ccccc1C(=O)OCc1ccccc1
inactive: [1] | [2] | [3] | [4] | [5] | [7] | [8] | [9] | [10]

NC(=O)c1nc(-c2cccc(-c3cc(F)ccc3OCC(F)(F)C(F)(F)F)c2)n[nH]1
inactive: [2] | [3] | [4] | [5]
active: [1] 51.6 µM | [6] 2.7 µM | [8] 59.9 µM | [9] 51.2 µM

Cc1cc2c(cc1C(F)(F)F)N(C(=O)Nc1ccc(Oc3cccnc3C)nc1)CC2
inactive: [1] | [2] | [3] | [4] | [5] | [6] | [7] | [8] | [9] | [10]

O=C(OCCCCCCOC(=O)c1ccccc1)c1ccccc1
inactive: [1] | [2] | [3] | [4] | [5] | [7] | [8] | [9] | [10]

CCCCCCCCCCCC[N+](C)(C)C
inactive: [1] | [2] | [4] | [5] | [8] | [9] | [10]
active: [3] 16.6 µM and 15.3 µM | [9] 33.4 µM

Cc1cc(F)ccc1-c1cc(N2CC[C@@H](O)[C@H]2CO)ncc1N(C)C(=O)C(C)(C)c1cc(C(F)(F)F)cc(C(F)(F)F)c1
inactive: [1] | [2] | [3] | [4] | [5] | [7] | [8] | [9] | [10]

CCCCOC(=O)CC(CC(=O)OCCCC)(OC(C)=O)C(=O)OCCCC
inactive: [1] | [2] | [3] | [4] | [5] | [6] | [7] | [8] | [10]
active: [3] 26.7 µM | [9] 27.2 µM and 20.7 µM | [10] 26.6 µM

O=CCCCC=O
inactive: [1] | [2] | [3] | [4] | [5] | [8] | [9] | [10]
active: [3] 125 µM

Cc1cn([C@H]2C[C@H](N=[N+]=[N-])[C@@H](CO)O2)c(=O)[nH]c1=O
inactive: [1] | [2] | [3] | [4] | [5] | [8] | [9]

O=c1c(-c2ccc(O)cc2)coc2cc(O)cc(O)c12
inactive: [1] | [2] | [3] | [4] | [5] | [7] | [8] | [9] | [10]
active: [1] 10.4 µM and 10.6 µM | [9] 81.4 µM and 137 µM | [10] 43.7 µM

COc1cc(C(=O)NC2CCN(C)CC2)ccc1Nc1ncc2c(n1)N(C1CCCC1)CC(F)(F)C(=O)N2C
active: [2] 0.872 µM | [3] 4.8 µM | [9] 2.37 µM
inactive: [1] | [4] | [5] | [6] | [8] | [10]

CCOC(=O)O[C@H](C)OC(=O)c1ccc2c(c1)cc(C(=O)NC1CCN(C(C)C)CC1)n2Cc1cc(-c2ccc(Cl)s2)on1
inactive: [1] | [2] | [3] | [4] | [5] | [8] | [10]
active: [6] 20.9 µM | [9] 51.1 µM

CCN(Cc1cccnc1)C(=O)c1cccc(Cl)c1[C@]1(C)C(=O)N(Cc2ccc(OC)cc2OC)c2ccc(Cl)cc21
inactive: [1] | [2] | [4] | [5] | [6]
active: [3] 7.7 µM | [8] 40.4 µM | [9] 7.17 µM | [10] 1.47 µM

CC(C)(C)c1cc(/C=C2\SC(N)=NC2=O)cc(C(C)(C)C)c1O
inactive: [2] | [4] | [5] | [7]
active: [1] 8.2 µM | [3] 11 µM | [8] 20 µM | [9] 15 µM

COc1cccc([C@H](O)C2CCN(CCc3ccc(F)cc3)CC2)c1OC
inactive: [1] | [2] | [3] | [4] | [5] | [7] | [8] | [9]

CCCCOC(=O)c1ccc(O)cc1
inactive: [1] | [2] | [3] | [4] | [5] | [8] | [9] | [10]
active: [3] 148 µM and 151 µM | [8] 148 µM | [9] 143 µM and 129 µM | [10] 58.9 µM

CN(C[C@@H](CC[N+]12CCC(C3CCCCC3)(CC1)CC2)c1ccc(Cl)c(Cl)c1)C(=O)c1cc(C(F)(F)F)cc(C(F)(F)F)c1
inactive: [1] | [2] | [3] | [4] | [5] | [6] | [8] | [9] | [10]

O=C(O)c1ccccc1-n1cc(C(=O)O)c(=O)c2cc(Nc3c(F)cc(F)cc3Cl)c(Cl)cc21
inactive: [1] | [2] | [3] | [4] | [5] | [7] | [8] | [9] | [10]

O=C(O)Cc1cc(I)c(Oc2ccc(O)c(I)c2)c(I)c1
inactive: [1] | [2] | [3] | [4] | [5] | [7] | [10]
active: [8] 170 µM [middle of 4 runs] | [9] 80.5 µM [middle of 4 runs]

Clc1ccccc1C(c1ccccc1)(c1ccccc1)n1ccnc1
inactive: [1] | [2] | [4] | [5] | [7]
active: [3] 11.1 µM | [8] 19.1 µM | [9] 15 µM | [10] 11.1 µM

CC[C@H](NC(=O)c1cc(F)ccc1NS(=O)(=O)c1cccc2cccnc12)c1ccccc1
inactive: [1] | [2] | [3] | [4] | [5] | [8] | [9]

Cc1occc1C(=O)Nc1ccc(C(=O)N2CCC(F)(F)/C(=C\C(=O)N3CCC(N4CCCCC4)CC3)c3ccccc32)cc1
inactive: [1] | [4] | [5] | [6] | [10]
active: [2] 57.8 µM | [3] 34.5 µM | [7] 49.8 µM | [9] 23.7 µM

O=C1CCC(C2CCCCC2)CC1
inactive: [1] | [2] | [3] | [4] | [5] | [8] | [9] | [10]
active: [1] 151 µM and 159 µM | [3] 134 µM | [8] 150 µM | [9] 100 µM and 154 µM and 114 µM
